Inconclusive results are not listed. Values without a mark were called inactive. Active and inactive are the calls of the source. Unless noted, the call rests on the fitted dose curve; in most records, active means well fitted curve in the direction sought with a large enough effect; inconclusive means small, poorly fitted or top-dose-only effect, or another doubt; inactive means no such curve, though single readings can be large; an effect the other way counts as inactive or inconclusive.

Experiment [1] has as its target Cellular tumor antigen p53 (Homo sapiens) (UniProt P04637). As to the kind of experiment: Primary qHTS for small molecule compounds that upregulate eGFP-tagged delta133p53alpha (in C-terminal) cells. (AID 2060324).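 Further: 0% = DMSO wells and 100% = 57.5 µM 5-azacytidine.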 The method in brief: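 C-terminal eGFP-tagged delta133p53alpha NCI-H358 line; dox-induced (100 ng/ml, 24 h) then plated without dox; compounds pinned in titration, 24 h 37 °C/5% CO2; PFA fix, Hoechst nuclei; GFP by LSC.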

The target of experiment [2] is Aldehyde dehydrogenase, mitochondrial (Homo sapiens) (UniProt P05091). As to the kind of experiment: qHTS for Inhibitors of the Aldehyde Dehydrogenase Family (ALDH2) Validation screens (AID 2061302; active means well fitted inhibition curve with a large enough effect; title and protocol of this record describe different tests; further: potency means the concentration at half of the fitted maximal effect;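 on activity change, negative = inhibition: plate controls were DMSO vehicle for no effect and maximal DPI positive control response for full effect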). For orientation: qHTS replaces the single test concentration by a dilution series.
For experiment [3], the target named is Retinaldehyde dehydrogenase 3 (Homo sapiens) (UniProt P47895). Briefly: qHTS for Inhibitors of the Aldehyde Dehydrogenase Family (ALDH1A3) Validation screen (AID 2061312). Further: on the % scale 0 is the no-effect control and ±100 the full control effect; nearly all actives have a fitted effect of over 45% in size.
Experiment [4] can be described thus: BET inhibitor-based combinations targeting novel dependencies in MECOM-rearranged (r) AML: SET-2 cell line (AID 2202231).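 Further: plate controls were DMSO treated cells for no effect and wells without cells for full effect; nearly all actives have a fitted effect of over 35% in size.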 The note with it: SET-2 AML cells viability, CellTiter-Glo luminescence, 48 h; viability: hits give low values, series mostly up to about 46 µM. The method in brief:
(§1)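 Readout: CellTiter-Glo luminescence. Exposure: 48 h, 11 concentrations, 500 cells/well. Metric: AUC and within-line Z-AUC after DMSO/empty-well normalization.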

Experiment [5] in a line: BET inhibitor-based combinations targeting novel dependencies in MECOM-rearranged (r) AML: OCI-AML3 cell line (AID 2202232). Further: nearly all actives have a fitted effect of over 35% in size. Further: potency means the concentration at half of the fitted maximal effect.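 On viability (% of control): series mostly up to about 46 µM; plate controls were DMSO vehicle wells for no effect and wells without cells for full effect.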 The note with it: Potency: OCI-AML3 viability. Put shortly: as §1
Experiment [6] can be described thus: BET inhibitor-based combinations targeting novel dependencies in MECOM-rearranged (r) AML: MV-4-11 cell line (AID 2202233). Further: nearly all actives have a fitted effect of over 45% in size. Further: potency means the concentration at half of the fitted maximal effect.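 On viability, % of control: plate controls were DMSO for no effect and blank wells for full effect.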 Put shortly: (§2)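 Seeding density was 500 cells/well, and drug exposure lasted 48 hr under standard culture conditions. Read-out used CellTiter-Glo reagent with a 15 min room-temperature incubation before luminescence measurement; AUC and Z-AUC summarize the normalized responses.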

Experiment [7] in a line: BET inhibitor-based combinations targeting novel dependencies in MECOM-rearranged (r) AML: HNT-34 cell line (AID 2202234). Further: nearly all actives have a fitted effect of over 35% in size. Further: potency means the concentration at half of the fitted maximal effect.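 On viability (% of control): plate controls were vehicle wells for no effect and cell-free wells for full effect.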 The method in brief: as §2
A short description of experiment [8]: BET inhibitor-based combinations targeting novel dependencies in MECOM-rearranged (r) AML: UCSD-AML1 cell line (AID 2202235). Further: nearly all actives have a fitted effect of over 40% in size. Further: potency means the concentration at half of the fitted maximal effect.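 On viability (% of control): series mostly up to about 46 µM; plate controls were DMSO vehicle wells for no effect and blank wells for full effect.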 Put shortly:
as §2

The nature of experiment [9]: BET inhibitor-based combinations targeting novel dependencies in MECOM-rearranged (r) AML: AML-191 cell line (AID 2202236; further: nearly all actives have a fitted effect of over 35% in size; further: potency means the concentration at half of the fitted maximal effect;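 on viability (% of control): plate controls were vehicle wells for no effect and wells without cells for full effect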). Put shortly: as §1
Experiment [10] can be described thus: BET inhibitor-based combinations targeting novel dependencies in MECOM-rearranged (r) AML: AML-194 cell line (AID 2202237; further: nearly all actives have a fitted effect of over 40% in size; further: potency means the concentration at half of the fitted maximal effect;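 on viability (% of control): plate controls were vehicle wells for no effect and wells without cells for full effect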). Put shortly:
as §1

The target of experiment [11] is Aldehyde dehydrogenase, mitochondrial (Homo sapiens) (UniProt P05091). Briefly: qHTS for Inhibitors of the Aldehyde Dehydrogenase Family (ALDH2) Primary screen (AID 2061308). Further: nearly all actives have a fitted effect of over 55% in size. Further: potency means the concentration at half of the fitted maximal effect.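 On activity change, negative = inhibition: plate controls were vehicle for no effect and reference inhibitor for full effect.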
The target of experiment [12] is Retinaldehyde dehydrogenase 3 (Homo sapiens) (UniProt P47895). As to the kind of experiment: qHTS for Inhibitors of the Aldehyde Dehydrogenase Family (ALDH1A3) Primary screen (AID 2061315).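 Further: plate controls were DMSO vehicle for no effect and reference inhibitor for full effect.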
Experiment [13] addresses Aldehyde dehydrogenase, mitochondrial (Homo sapiens) (UniProt P05091). As to the kind of experiment: qHTS for Inhibitors of the Aldehyde Dehydrogenase Family (ALDH2) Confirmatory screens (AID 2061303; active means well fitted inhibition curve with a large enough effect; title and protocol of this record describe different tests; further: nearly all actives have a fitted effect of over 45% in size; further: potency means the concentration at half of the fitted maximal effect; on activity change, negative = inhibition: on the % scale 0 is the no-effect control and ±100 the full control effect).
A short description of experiment [14]: qHTS for Inhibitors of the Aldehyde Dehydrogenase Family (ALDH1A2, ALDH1A3, ALDH2, ALDH3A1) (AID 2061307). Further: nearly all actives have a fitted effect of over 50% in size. On Potency: test system not described further here; potency means the concentration at half of the fitted maximal effect. On activity change, negative = inhibition: on the % scale 0 is the no-effect control and ±100 the full control effect.
The target in experiment [15] is Retinaldehyde dehydrogenase 3 (Homo sapiens) (UniProt P47895). As to the kind of experiment: qHTS for Inhibitors of the Aldehyde Dehydrogenase Family (ALDH1A3) Confirmatory screens (AID 2061311). Further: nearly all actives have a fitted effect of over 60% in size. Further: potency means the concentration at half of the fitted maximal effect. On activity change, negative = inhibition: on the % scale 0 is the no-effect control and ±100 the full control effect.
Experiment [16] has as its target Retinal dehydrogenase 2 (Homo sapiens) (UniProt O94788). As to the kind of experiment: qHTS for Inhibitors of the Aldehyde Dehydrogenase Family (ALDH1A2) Confirmation screens (AID 2061314). Further: nearly all actives have a fitted effect of over 65% in size. Further: potency means the concentration at half of the fitted maximal effect.
In experiment [17] the target is Aldehyde dehydrogenase 1A1 (Homo sapiens) (UniProt P00352). Briefly: qHTS for Inhibitors of the Aldehyde Dehydrogenase Family (ALDH1A1) Confirmatory screens (AID 2061316). Further: nearly all actives have a fitted effect of over 65% in size. Further: potency means the concentration at half of the fitted maximal effect. On activity change, negative = inhibition: on the % scale 0 is the no-effect control and ±100 the full control effect.

Sequence of Cellular tumor antigen p53 (Homo sapiens) (P04637 whole entry, looked up): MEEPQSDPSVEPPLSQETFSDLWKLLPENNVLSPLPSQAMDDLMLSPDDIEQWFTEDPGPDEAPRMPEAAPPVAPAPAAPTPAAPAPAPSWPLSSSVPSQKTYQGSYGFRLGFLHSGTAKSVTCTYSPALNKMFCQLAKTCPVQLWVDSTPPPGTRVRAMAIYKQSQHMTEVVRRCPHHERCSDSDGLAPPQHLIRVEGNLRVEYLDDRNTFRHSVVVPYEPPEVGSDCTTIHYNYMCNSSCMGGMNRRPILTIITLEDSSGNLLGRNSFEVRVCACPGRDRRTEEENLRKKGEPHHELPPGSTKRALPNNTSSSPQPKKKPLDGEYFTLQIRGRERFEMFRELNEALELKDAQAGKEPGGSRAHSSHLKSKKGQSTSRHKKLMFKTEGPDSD

With `CC(C)CC(NP(=O)(O)O[C@@H]1O[C@@H](C)[C@H](O)[C@@H](O)[C@H]1O)C(=O)NC(Cc1c[nH]c2ccccc12)C(=O)O` (some centres not stated), the Potency result in experiment [1], in experiment [2] and in experiment [3] was “inactive” each time.

For `NC(=O)c1cccc(N)c1`, the Potency entry in experiment [1], in experiment [2], in experiment [3], in experiment [5], in experiment [6] and in [7] was “inactive” each time. Also, the Potency entry in [8], in [9] and in [10] was “inactive” in each case. The viability (in general, a read-out of living cells in per cent, often relative to untreated cells) in experiment [4] is 120%.

Turning to `NC(=O)c1cn(Cc2c(F)cccc2F)nn1`, the Potency entry in experiment [1], in experiment [2] and in experiment [3] was “inactive” throughout.

Turning to `CC(C)c1cccc(C(C)C)c1N1C(=O)c2ccc(O)cc2C1=O`, the Potency entry in experiment [1], in experiment [2] and in experiment [3] was “inactive” in each case.

For `O=c1c(-c2ccc(O)cc2)coc2cc(O[C@@H]3O[C@H](CO)[C@@H](O)[C@H](O)[C@H]3O)cc(O)c12`, the Potency entry in [2] was “inactive”.

In the case of `CC(C)(C)NCC(O)c1cc(O)cc(O)c1` (configuration not stated), the Potency entry in [1], in [2] and in experiment [3] was “inactive” in each case.

With `Cc1nnc(SCC2=C(C(=O)O)N3C(=O)[C@@H](NC(=O)Cn4cnnn4)[C@H]3SC2)s1`, in [2], the Potency entry is “inactive”.

As to `Cc1oncc1C(=O)Nc1ccc(C(F)(F)F)cc1`, the Potency result in experiment [1], in [2] and in [8] was “inactive” each time. Besides, the Potency in [7] was 16.6 µM (active).

On to `C/C=C/CC(C)C(O)C1C(=O)NC(CC)C(=O)N(C)CC(=O)N(C)C(CC(C)C)C(=O)NC(C(C)C)C(=O)N(C)C(CC(C)C)C(=O)NC(C)C(=O)NC(C)C(=O)N(C)C(CC(C)C)C(=O)N(C)C(CC(C)C)C(=O)N(C)C(C(C)C)C(=O)N1C` (configuration not stated), for which the Potency result in [1], in [11], in experiment [3] and in [12] was “inactive” each time.

Turning to `CC(C)(C)OC(=O)N1CCN(c2ccc(NCc3ccc(-c4ccc(C#N)cc4)o3)cc2)CC1`, the Potency in experiment [2] was 0.282 µM (active); in experiment [13] it was 0.0794 µM (active); in experiment [14], 4.47 µM (active); in experiment [15], 15.8 µM (active); in [16] it was 7.94 µM (active). For the same molecule, the Potency result in [11] and in experiment [12] was “inactive” throughout.

Turning to `COc1ccc(Cc2nccc3cc(OC)c(OC)cc23)cc1OC`, the Potency result in experiment [1] was “inactive”. Moreover, the Potency is 8.33 µM (active) in [5], 18.6 µM (active) in experiment [6], 5.9 µM (active) in [7] and 8.33 µM (active) in experiment [8].

As to `O=c1c(-c2ccc(O[C@@H]3O[C@H](CO)[C@@H](O)[C@H](O)[C@H]3O)cc2)coc2cc(O)cc(O)c12`, the Potency entry in experiment [2] was “inactive”.

Take `NC(=O)c1ccccc1`: the Potency entry in experiment [2] and in experiment [3] was “inactive” throughout.

Consider `CC1=C(C(=O)O)N2C(=O)[C@@H](NC(=O)C(N)C3=CCC=CC3)[C@H]2SC1` (some centres not stated), for which the Potency entry in [2] and in experiment [3] was “inactive” in each case.

Consider `NC1CONC1=O` (configuration not stated), for which the Potency entry in experiment [2] and in [3] was “inactive” in each case.

Turning to `Cc1ccc(S(=O)(=O)NC(=O)NN2CCCCCC2)cc1`, the Potency entry in experiment [2], in experiment [13], in [15] and in [17] was “inactive” in each case.

For the molecule `Nc1nc(OCC2CCCCC2)c2[nH]cnc2n1`, the Potency entry in experiment [2] and in [3] was “inactive” throughout.

Take `N#Cc1ccc(-c2ccc(CNc3ccc(N4CCC(C#N)CC4)cc3)o2)cc1`: the Potency in experiment [2] was 0.631 µM (active); in experiment [13], 0.1 µM (active); in experiment [14], 1.27 µM (active); in experiment [11], 0.1 µM (active); in [15] it was 7.94 µM (active); in experiment [17], 5.04 µM (active). For the same molecule, the Potency result in experiment [12] is “inactive”.

As for `CCn1cc(C(=O)O)c(=O)c2ccc(C)nc21`, the Potency entry in experiment [2] and in experiment [3] was “inactive” each time.

As to `CCN(CC)CCCC(C)Nc1ccnc2cc(Cl)ccc12` (configuration not stated), the Potency result in experiment [2] and in experiment [3] was “inactive” in each case. Further, the activity change, negative = inhibition in experiment [11] was 0.897% [at 11.2 µM]; in [12] it was 6.44% [at 11.2 µM]. Also, the viability in experiment [4] is 102%. The viability (% of control) in experiment [5] is 92.2% [at 8.46 µM]; in experiment [9], 95.1% [at 8.46 µM]; in [10], 111% [at 8.46 µM]. In addition, the viability, % of control in [6] was 101% [at 8.46 µM]. The Potency in [7] is 5.39 µM (active).

Turning to `CN1Cc2sccc2C(c2ccc(O)c(O)c2)C1` (configuration not stated), the Potency entry in [2], in experiment [13], in [14] and in [16] was “inactive” in each case.

Take `COC(=O)C1=C(C)NC(C)=C(C(=O)OC)C1c1cccc(NC(=O)NCCCN2CCC(c3cccc(OC)c3)CC2)c1`: the Potency entry in experiment [2], in experiment [11], in experiment [3] and in [12] was “inactive” throughout.

For the molecule `CNCCCC12CCC(c3ccccc31)c1ccccc12`, the Potency result in [2], in [11], in [3] and in experiment [12] was “inactive” throughout. The Potency in experiment [5] is 18.6 µM (active); in [6], 29.5 µM (active); in [9], 23.5 µM (active); in experiment [10], 26.3 µM (active).

On to `Cc1ccc(Cl)c(Nc2ccccc2C(=O)O)c1Cl`, for which the Potency result in [2] and in experiment [3] was “inactive” in each case.

For `CC(C)(C)OC(=O)N1CCN(c2ccc(NCc3ccc(-c4ccc(C#N)cc4)o3)nc2)CC1`, the Potency in [2] was 0.708 µM (active); in [13], 0.447 µM (active); in experiment [14] it was 15.8 µM (active); in experiment [16] it was 25.1 µM (active); in experiment [17], 7.12 µM (active). Further, in [12], the Potency entry is “inactive”.

In the case of `CC(C)(C)OC(=O)N1CCN(c2cnc(NCc3ccc(-c4ccc(C#N)cc4)o3)cn2)CC1`, the Potency in experiment [2] is 0.316 µM (active); in experiment [13], 0.355 µM (active); in experiment [14] it was 3.18 µM (active); in [15], 11.3 µM (active); in experiment [16], 1.79 µM (active); in experiment [17], 4.49 µM (active). Also, the Potency entry in experiment [12] is “inactive”.

Values taken from PubChem BioAssay (NCATS).
